ROMK mod = modulates human ROMK potassium channel activity; B-score at 10 µM; P48048; 130,000 compounds, 2% hits; Tet-inducible ROMK, thallium flux fluorescence; actives lie on both sides;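 active means signal ratio slope over the read window, or its plate-corrected B-score, at least 3 SD from the plate mean, either direction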;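 further: B-score of the F/F0 ratio slope over 7 to 12 s after thallium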
Target sequence (P48048 whole entry, looked up): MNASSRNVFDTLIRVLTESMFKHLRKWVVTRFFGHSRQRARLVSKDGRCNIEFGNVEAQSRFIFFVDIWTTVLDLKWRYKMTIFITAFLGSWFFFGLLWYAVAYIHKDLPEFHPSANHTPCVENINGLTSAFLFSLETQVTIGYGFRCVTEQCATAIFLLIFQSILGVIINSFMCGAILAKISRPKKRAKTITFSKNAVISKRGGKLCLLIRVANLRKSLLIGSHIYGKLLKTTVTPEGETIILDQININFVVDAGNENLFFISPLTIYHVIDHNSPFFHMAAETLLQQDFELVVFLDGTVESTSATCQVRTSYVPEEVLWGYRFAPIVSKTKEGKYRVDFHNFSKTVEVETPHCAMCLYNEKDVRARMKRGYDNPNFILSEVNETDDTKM
Insulin prom inh = TRM-6 insulin promoter activity inhibition | inhibition, % at 2 µM | AID 1273 | TRM-6 cells (human fetal islet line), insulin promoter-eGFP reporter, imaging; reporter expression induced with tamoxifen | 130,000 compounds, 0.9% hits;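 active means inhibition above the mean plus 3 SD, with well images judged a real hit on visual review, cut at about 60% in these data, passing the limit was not always enough; inconclusive means inhibition over the cutoff but images rejected on review; inactive means inhibition not above the cutoff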
Insulin prom up = MIN6 insulin promoter up-regulation. MIN6 insulin promoter-GFP reporter, high-content imaging; active compounds read high. 190,000 compounds, 0.3% hits. z-score at 5 µM. AID 1625;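 active means z-score above 3 at 5 µM with at least 500 cells counted in the well; inconclusive means wells under 500 cells, flagged as cytotoxic or low count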
WT yeast gro inh = growth inhibition of WT yeast, mitochondrial fusion screen; mitochondrial fusion phenotypic screen, WT strain; inhibition, % at 10 µM; 190,000 compounds, 2.1% hits; AID 1362; in the data active means inhibition above about 58%; tested in S. cerevisiae
Lmaj promast = Leishmania major promastigote growth inhibition | Leishmania major promastigotes, resazurin fluorescence viability | inhibition, % at 10 µM | 200,000 compounds, 9% hits; in the data active means inhibition above about 50%;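 further: promastigotes grown with compound for 44 hours at 28 °C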
KCC2 mod = KCC2 (human) Cl- transport modulation; B-score of Tl+ flux slope (higher = more flux/activation; lower = inhibition) at 10 µM; Q9H2X9; KCC2 cells, thallium flux FluoZin-2 fluorescence; 190,000 compounds, 2.2% hits; AID 1456;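 active means thallium flux slope and its plate-corrected score both differing from the plate sample mean at a set confidence after two filtering rounds, in either direction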;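 further: slope of fluorescence scaled to starting intensity during 10 to 20 s after thallium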
ROMK hit retest = confirmation of human ROMK potassium channel modulators. normalized thallium flux (F/F0 slope) at 10 µM. ROMK thallium flux, fluorescence ratio; active compounds read low. shares compounds with ROMK mod. AID 1917. 3,000 compounds, 54% hits;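 active means Flux at 10 µM at least 3 SD below or above vehicle control mean in one or both replicates; inconclusive means no clear call, values can overlap the other calls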
Starred values were filed as active, the others as inactive. Shown are actives, neighbours in structure and some others; about 12% of the full set was active somewhere.

For CCN(CC)S(=O)(=O)c1ccc(OC(C)C)c(NC(=O)c2c3c(nc4ccccc24)CCN(Cc2ccccc2)C3)c1 the results were ROMK mod -3*, Insulin prom inh -26, Insulin prom up -0.2, WT yeast gro inh 1, Lmaj promast 58*, KCC2 mod -0.33 and ROMK hit retest 0.059*.
Screening CNC(=O)CNC(=O)Nc1ccc(C)cc1 returned ROMK mod -0.22, Insulin prom up -0.02, WT yeast gro inh 4, Lmaj promast -3 and KCC2 mod 0.49.
Cc1c(NC(=O)/C(C#N)=C/c2ccccc2)c(=O)n(-c2ccccc2)n1C was read as ROMK mod -2.9*, Insulin prom up 1.4, WT yeast gro inh -10, Lmaj promast -1, KCC2 mod -0.14 and ROMK hit retest 0.051*.
Screening CC(C)(C)N(NC(=O)Nc1ccc(F)cc1)C(=O)c1ccccc1 returned Insulin prom inh 27, Insulin prom up -0.35, WT yeast gro inh 6, Lmaj promast 4 and KCC2 mod 1.8.
Screening CCOc1ccc(C(=O)/C=C/Nc2ccc(S(=O)(=O)Nc3onc(C)c3C)cc2)cc1 returned ROMK mod 2.7*, Insulin prom inh -138, Insulin prom up 1.4, WT yeast gro inh -11, Lmaj promast 1, KCC2 mod -0.49 and ROMK hit retest 0.089.
O=C(Cc1n[nH]c(=O)c2ccccc12)OCC(=O)c1ccc2c(c1)OCCO2 was read as ROMK mod 3.6*, Insulin prom up -0.68, WT yeast gro inh 0, Lmaj promast -7, KCC2 mod 0.4 and ROMK hit retest 0.083.
COc1ccccc1OCC(O)Cn1c(=N)n(Cc2ccccc2)c2ccccc21 (stereo not given) was read as ROMK mod -7.8*, Insulin prom inh -278, Insulin prom up inconclusive, WT yeast gro inh 2, Lmaj promast 101*, KCC2 mod -0.1 and ROMK hit retest 0.048*.
Screening CC(=O)OC1c2c(ccc3ccc(=O)oc23)OC(C)(C)C1OC(=O)CC(C)C (stereo not given) returned Insulin prom up 0.8, WT yeast gro inh 23, Lmaj promast 16 and KCC2 mod -0.94.
Cc1nc2c(-c3ccc(F)cc3)c(C)nn2c(C)c1CCC(=O)N1CCN(c2ccccc2)CC1 was read as Insulin prom up -1.8, WT yeast gro inh 39 and Lmaj promast 1.
Screening Clc1ccc(-c2nnc(-c3ccc(Br)o3)o2)c(Cl)c1 returned ROMK mod 0.92, Insulin prom up -0.31, WT yeast gro inh -16, Lmaj promast -5 and KCC2 mod 0.18.
For Cc1cc(C2N=C(N)Nc3nc4ccccc4n32)c(C)n1-c1ccccc1Cl (stereo not given) the results were ROMK mod -5*, Insulin prom inh 10, Insulin prom up 0.07, WT yeast gro inh 4, Lmaj promast 6, KCC2 mod -0.043 and ROMK hit retest 0.059*.
For CCc1cc2c(=O)[nH]c(N3CCCC3)nc2s1 the results were ROMK mod -0.3, Insulin prom inh 40, Insulin prom up 0.17, WT yeast gro inh -3, Lmaj promast -6 and KCC2 mod -0.76.
Screening Cc1ccc(C)c(N2CCN(C(=O)C3CCN(c4nnc(N5CCCC5=O)s4)CC3)CC2)c1 returned Insulin prom inh -29, Insulin prom up -0.03, Lmaj promast 0 and KCC2 mod 0.82.
For CCO[C@@H]1OC(C(=O)N2CCOCC2)=C[C@H](c2ccccc2)[C@H]1CCCO the results were Insulin prom up 1.7, WT yeast gro inh -4, Lmaj promast -4 and KCC2 mod 1.6.
For CC(C)CCNC(=O)NC(=O)COC(=O)C1=COCCO1 the results were ROMK mod 0.46, Insulin prom inh 78*, WT yeast gro inh 16, Lmaj promast -8, KCC2 mod -0.57 and ROMK hit retest 0.079.
`CN(C)CCNC(=O)/C(=C/c1ccc(-c2cccc(Cl)c2)o1)NC(=O)c1ccccc1` gave ROMK mod -3.7*, Insulin prom inh 19, Insulin prom up -0.66, WT yeast gro inh -5, Lmaj promast 100*, KCC2 mod -1.3 and ROMK hit retest 0.056*.
For COc1ccc(CCNc2c([N+](=O)[O-])ncn2C)cc1OC the results were Insulin prom up -0.18 and KCC2 mod 0.39.
FC(F)(F)C12CC(c3ccccc3)=NCCN1CCN2 (stereo not given) was read as ROMK mod 0.89, Insulin prom inh 10, Insulin prom up 1.1, WT yeast gro inh 5 and Lmaj promast 0.
For CS(=O)(=O)Nc1ccc(C2=NN(C(=O)c3ccco3)C(c3ccc(F)cc3)C2)cc1 (stereo not given) the results were ROMK mod 0.14, Insulin prom inh 9, WT yeast gro inh 10, Lmaj promast 5 and KCC2 mod -1.8.
Screening COC(=O)c1cc(-c2ccccc2)sc1NC(=O)c1cc(C)on1 returned Insulin prom up -0.41, WT yeast gro inh -1, Lmaj promast -6 and KCC2 mod 0.23.
Screening CCN1CCN(C(=O)c2ccc3c(=O)n(C4CCCC4)c(=S)[nH]c3c2)CC1 returned Insulin prom inh -23, Insulin prom up -0.47, WT yeast gro inh 17 and Lmaj promast 24.
Cc1ccc(S(=O)(=O)N2CCC(=O)N(C(COCc3ccc(Cl)cc3)Cc3ccccc3)CC2)cc1 (stereo not given) was read as ROMK mod -4.4*, Insulin prom inh -95, WT yeast gro inh 27, Lmaj promast 34, KCC2 mod -3.3 and ROMK hit retest inconclusive.
`O=S(=O)(Nc1nc2ccccc2nc1Nc1ccc2c(c1)OCCO2)c1cccs1` gave Insulin prom inh 27, Insulin prom up -0.11, WT yeast gro inh 32, Lmaj promast 53*, KCC2 mod -2.9 and ROMK hit retest inconclusive.
NC(=O)C1CCN(C2=C(Cl)C(=O)c3ccccc3C2=O)CC1 was read as Insulin prom inh 7, WT yeast gro inh 13, Lmaj promast 99*, KCC2 mod -2.4 and ROMK hit retest 0.053*.
`Cc1ccc(-n2c(C)cc(C3N=C(N)Nc4nc5ccccc5n43)c2C)c(C)c1` (stereo not given) gave Insulin prom up -2.6, WT yeast gro inh 26, Lmaj promast 42, KCC2 mod -0.39 and ROMK hit retest 0.047*.
For CC(NCCC(c1ccccc1)c1ccccc1)c1ccccc1 (stereo not given) the results were ROMK mod -6.2*, Insulin prom inh -13, WT yeast gro inh 51, Lmaj promast 81*, KCC2 mod 0.61 and ROMK hit retest 0.046*.
`Cc1ccccc1C(=O)Nc1ccc(Br)c(C)n1` gave Insulin prom inh -28, Insulin prom up 0.52, WT yeast gro inh 12, Lmaj promast 11 and KCC2 mod -0.46.
Screening Cc1ccc(-n2cc(CNC(C)c3cnn(C)c3C)c(-c3ccc(F)cc3)n2)cc1 (stereo not given) returned ROMK mod -4.1*, Insulin prom up -0.7, WT yeast gro inh 12, Lmaj promast 32, KCC2 mod 0.2 and ROMK hit retest 0.054*.
Cc1cc(NCCCn2ccnc2)n2ncc(-c3ccccc3)c2n1 was read as ROMK mod -3.3*, Insulin prom up -0.4, WT yeast gro inh 2, Lmaj promast 89*, KCC2 mod -0.75 and ROMK hit retest 0.073.

Screening data (PubChem)
